# The full list was thinned out, with hits kept by preference.
# KDM5B inhibitor: blocks human KDM5B histone demethylase activity; Potency, µM (highest dose often 57.7 µM), hits mostly inhibitors; KDM5B demethylase, FDH-coupled NADH fluorescence (FDH is formaldehyde dehydrogenase); 220,000 compounds, 2.6% hits; active means well fitted inhibition curve with a large enough effect; further: nearly all actives have a fitted effect of over 70% in size
#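 Measured: NADH fluorescence change, 30 min, RT. System: KDM5BΔAP 200 nM final, H3K4me3 peptide, α-KG, Fe(II), ascorbate, NAD⁺ plus FDH, pH 7.5 HEPES. Compounds: titrated, 10 min pre-incubation with enzyme.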
# Hits are given with their value; 0 = inactive.
SMILES,KDM5B inhibitor
CCCc1cc(C(=O)N[C@H]2CCOC[C@H]2C2CCOCC2)cs1,0
O=C(CCC1CCCC1)N(Cc1ccc2cc[nH]c2c1)C1CC1,0
CCc1nc2c(c(-c3ccc(Cl)cc3)n1)CN(Cc1ccc(OC)cc1)CC2,17.8µM
CN(C)Cc1cn2c(=O)n(C)cc(-c3cccc(OC(F)(F)F)c3)c2n1,0
CSc1ccc(-c2nc(CN3CCN(C(C)=O)CC3)c(C)o2)cc1,20µM
CCOC(=O)N1CCC(NC(=O)c2ccccc2C2CCNC2)CC1 (stereo not given),0
Cn1c(Oc2ccc(-c3ccc(Br)cc3)cc2)c(C#N)c(=O)n(C)c1=O,0
O=S(=O)(NCc1ccnc(OCc2ccccc2)c1)N1CCCCC1,0
CS(=O)(=O)Oc1ccc2c(=O)c(Oc3ccccc3Br)c(C(F)(F)F)oc2c1,0
CCCc1noc(-c2cccn3c(CNC(=O)c4ccccc4OCC)nnc23)n1,0
O=C(Nc1c(NC2CCCC2)c2ccccc2oc1=O)c1cccs1,0
O=C(O)C1(O)CCN(c2ncc(F)c(N3CCOCC3)n2)CC1,28µM
CN(Cc1ccc(C(=O)NCC(F)(F)F)cc1)C(=O)c1cc(C2CC2)nc2ccccc12,0
C/C(=N/O)c1oc2ccccc2c1C,0
COc1cc(=O)n2c(c1C(=O)N1CCN(c3ccc(C)cc3)CC1)CCCC2,0
O=C(NCCCc1ccccc1)c1cccc2cccnc12,0
COc1ccc(C2C(C(=O)Nc3ccccc3OC)=C(C)Nc3nc(SC)nn32)cc1 (stereo not given),0
COc1ccc(NC(=O)CN(C)CC(=O)NC(=O)NCc2ccccc2)cc1,0
Cc1ccc2oc(C(=O)Nc3ccc(S(N)(=O)=O)cc3)cc(=O)c2c1,0
COc1ncccc1-c1nc(-c2c(C)noc2C)cc2c1cc(C)n2C,0
Cc1ccc(NC(=O)N2CCCCC2c2nc(CCOCC3CC3)no2)cc1C (stereo not given),0
COCCO[C@H]1C(=O)N(C2CCN(C(=O)c3ccccn3)CC2)[C@H]1c1ccncc1,0
CCCc1noc(-c2cccn3c(CNC(=O)c4ccc(F)cc4Cl)nnc23)n1,14µM
C=CCNC(=O)COCC(=O)O,0
COc1cccc(CC(=O)N2CCCn3nc(C)c(-c4ccccc4Oc4ccccc4)c32)c1,0
SMILES,KDM5B inhibitor
CCC(CC)CN1CC2(CCN(C(=O)c3cn4cccnc4n3)CC2)OC1=O,32µM
Cc1[nH]c2ccc(C(=O)N(Cc3ccc(F)cc3)C3CC3)cc2c1C,0
O=c1[nH]nc(SCc2ncc(-c3cccc(Cl)c3)o2)n1C1CC1,0
Cc1ccc(NC(=O)c2ccc3nc(Cc4ccccc4)oc3c2)cc1F,0
Cc1cc(C)cc(Nc2nc(C)cc(=O)n2CC(=O)NC(C)CCc2ccccc2)c1 (stereo not given),0
Cc1ncoc1C(=O)N1CCC(c2noc(-c3ccccc3)n2)C1 (stereo not given),0
O=C(Nc1ccc(SC2CCCC2)cc1)C1CCC1,0
O=C(CCCSc1nc2ccccc2s1)NCCc1ccc(F)cc1,0
COc1cccc(-c2nn3c(CN4CCCCCC4)nnc3s2)c1,0
CC(Cn1cncn1)NC(=O)c1ccc(S(=O)(=O)NCCO)cc1 (stereo not given),0
O=C(c1ccoc1)N1CCN(c2nnc3ccccn23)CC1,31.6µM
CCC1CCCCN1CCCNC(=O)c1sc2nc(C)cc(C)c2c1-n1cccc1 (stereo not given),0
CS(=O)(=O)CC[C@H](NC(=O)C1=C[C@@H](NC(=O)CCN)[C@@H](O)[C@H](O)C1)C(N)=O,40µM
CC(C)C(=O)N1CCN(C(=O)C2CC(=O)N(c3cccc(C(F)(F)F)c3)C2)CC1 (stereo not given),0
CC(C)C(=O)Nc1ccc(F)c(F)c1,0
O=C(NCCc1noc(-c2ccccc2)n1)c1ccc(Cl)s1,0
CC(C)NC(=O)c1cc(F)c(F)cc1Cl,0
CCN(Cc1cccs1)C(=O)CCc1ccccc1,0
COc1ccccc1C(=O)NCc1nc2cccnc2n1Cc1ccc(F)cc1,0
O=C1CC2CCN(C(=O)C3CCCC3)CC2CCN1 (stereo not given),0
O=C(NCC1Cn2cccc2C(=O)N1Cc1ccccc1)c1n[nH]c(=O)c2ccccc12 (stereo not given),0
Cc1ccc(CN2C(=O)COC[C@H]2C(=O)Nc2cc(F)cc(F)c2)cc1,0
Cc1ccc(-c2cc(C(=O)Nc3cccc(CO)c3)c3ccccc3n2)cc1,0
COCc1nc(C2CC(N)C2)cc(N(C)Cc2csc(C(C)C)n2)n1 (stereo not given),0
COc1ccc(C(=O)Nc2oc3ccccc3c(=O)c2-c2ccc(OC)c(OC)c2)cc1,0
SMILES,KDM5B inhibitor
CCNC(=O)NC(=O)CN(Cc1ccc(C)cc1)C1CC1,0
CCC(C)(CNC(=O)c1cc2c(s1)CCC2)N1CCOCC1 (stereo not given),0
CC(C)NC(=O)c1ccc(-c2ccc(N3CCCCCC3)nc2)cc1,0
COCCCNC(=O)Cn1nc(C)c2ccccc2c1=O,0
O=C(O)Cn1ccc2cc(OCC3CCN(C(=O)COc4ccccc4)CC3)cnc21,35µM
CN(C)[C@H]1CCCCN(C(=O)c2cnc3ccccn3c2=O)C1,31.6µM
Cc1ccc(C(=O)N2CCN(c3cc(-c4ccccc4)[nH]n3)CC2)cc1F,0
O=C1NC2(CCN(C(=O)c3ccc(F)cc3)C2)Oc2ccccc21 (stereo not given),0
COc1ccccc1N1CCN(Cc2ccc(=O)n(C)c2)CC1,0
O=C(c1ccccc1)N(Cc1ccco1)Cc1cccs1,0
CCCCn1nc(C(=O)N2CCN(c3ncccn3)CC2)c2ccccc2c1=O,0
C=CCNC(=S)Nc1ccc(Cl)c(Cl)c1,0
Cc1ccc(C)c(NC(=O)CC(C)(C(=O)O)c2ccccc2)c1 (stereo not given),0
Cc1cccc(-c2noc(CN(C)C(=O)COc3ccc(Cl)cc3C)n2)c1,0
Cc1nc(-c2ccc(F)cc2)n(Cc2nc(-c3ccc(OC(C)C)cc3)oc2C)c(=O)c1CCO,16µM
Cc1ncc(-c2ccc(S(=O)(=O)Nc3ccc(C)c(F)c3)cc2)o1,0
COc1ccccc1NC(=O)CC1C(=O)Nc2nc3ccccc3n21 (stereo not given),0
CCCc1nc(SC)ncc1C(=O)NCCc1ccc(OC)c(OC)c1,0
CC(C)(C)c1nc(C(=O)NCc2cccnc2)n2ccccc12,100µM
COc1cccc(CN(C)Cc2ccc(F)cc2)c1,0
CCN(CC)C1(Cc2cc(COC)on2)COC1,0
O=C(Nc1ccccc1Cl)C(=O)NC1CCCC1,0
COc1ccccc1OCCSc1nnc(CNC(=O)c2ccco2)n1C,0
CCc1nc2c(c(-c3ccc(Cl)cc3)n1)CN(Cc1ccc(N(C)C)cc1)CC2,0
CCN1CC(Nc2ccc(-c3nc(CCCc4ccccc4)no3)cn2)CC1=O (stereo not given),28µM
SMILES,KDM5B inhibitor
CN1Cc2cccn2CC1CNC(=O)Nc1ccccc1 (stereo not given),0
O=C(CCC1CCCC1)NCc1nnc2c(-c3nc(C4CC4)no3)cccn12,11µM
Cc1ccc(-c2nc(C3CC(=O)N(c4ccc(Cl)cc4)C3)no2)cc1 (stereo not given),0
O=C(NCc1cccs1)c1cc(C2CC2)nc2onc(C3CCNCC3)c12,0
COc1ccccc1CN1CCCn2nc(C)c(-c3ccccc3C(N)=O)c21,31.6µM
OCC(CO)(CO)NCC(O)CNC(CO)(CO)CO,0
CC(C)C(=O)N1CCCN(C)c2ccccc21,0
COc1ccccc1C(=O)Nc1ccnn1C1CCN(C(=O)C2CCCO2)CC1 (stereo not given),0
Cc1noc(-c2ccc(C(C)(C)C)cc2)c1C(=O)NCCOc1ccccc1,0
